{"source": "paper PMC4336329", "about": "(PLoS ONE, 2015)", "note": "Hit rate of the full screen: of about 310,000 compounds, about 14,000 (4.5%) showed an effect of 50% or more. The effect is printed as a negative number. This is one part of a sample in which strong results are shown more often than they occur.", "data": [{"molecular_target": "human ether-à-go-go-related gene (hERG) potassium channel (human, UniProt Q12809)", "sequence (Q12809 whole entry, looked up)": "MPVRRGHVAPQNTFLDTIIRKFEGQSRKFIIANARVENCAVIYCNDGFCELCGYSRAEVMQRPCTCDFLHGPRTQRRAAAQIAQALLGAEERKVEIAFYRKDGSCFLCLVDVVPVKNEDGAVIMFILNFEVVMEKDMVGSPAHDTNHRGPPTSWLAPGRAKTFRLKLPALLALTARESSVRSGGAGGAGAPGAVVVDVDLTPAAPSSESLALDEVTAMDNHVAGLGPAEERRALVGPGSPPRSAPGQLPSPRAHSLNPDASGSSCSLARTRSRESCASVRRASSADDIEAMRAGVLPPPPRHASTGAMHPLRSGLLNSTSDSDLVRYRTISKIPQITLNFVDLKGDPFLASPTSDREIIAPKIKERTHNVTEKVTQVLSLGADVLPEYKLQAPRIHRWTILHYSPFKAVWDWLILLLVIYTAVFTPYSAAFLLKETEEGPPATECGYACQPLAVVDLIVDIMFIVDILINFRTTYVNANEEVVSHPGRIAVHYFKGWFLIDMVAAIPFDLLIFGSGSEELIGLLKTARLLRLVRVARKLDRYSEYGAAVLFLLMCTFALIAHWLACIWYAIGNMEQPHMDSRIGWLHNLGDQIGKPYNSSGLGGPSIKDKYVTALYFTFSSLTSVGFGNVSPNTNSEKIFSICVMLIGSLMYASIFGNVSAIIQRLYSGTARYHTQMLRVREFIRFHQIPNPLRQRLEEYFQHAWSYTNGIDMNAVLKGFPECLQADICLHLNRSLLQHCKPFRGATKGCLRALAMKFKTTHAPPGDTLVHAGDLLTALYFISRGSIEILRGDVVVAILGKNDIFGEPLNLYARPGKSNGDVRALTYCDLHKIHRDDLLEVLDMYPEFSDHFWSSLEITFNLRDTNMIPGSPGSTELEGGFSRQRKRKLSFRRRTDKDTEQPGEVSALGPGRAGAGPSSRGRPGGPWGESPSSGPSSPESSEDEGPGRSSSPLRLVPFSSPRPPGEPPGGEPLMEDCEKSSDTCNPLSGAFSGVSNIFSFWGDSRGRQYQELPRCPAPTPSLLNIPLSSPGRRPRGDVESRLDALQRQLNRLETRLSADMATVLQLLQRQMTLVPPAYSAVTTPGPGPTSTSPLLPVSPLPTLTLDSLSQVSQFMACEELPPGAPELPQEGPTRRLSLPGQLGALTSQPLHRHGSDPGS", "assay": "primary screen, population patch clamp on CHO cells stably expressing hERG; higher = less effect of the substance", "units": {"hERG current change (%, negative = inhibition) at 10uM": "%"}, "values": [{"compound": "CCOc1ccccc1CN1CCNC(=O)C1CC(=O)NCc1nccn1CC", "note": "(stereo not drawn);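 also: peak tail current of the secondary pulse compared with the same well before compound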", "hERG current change (%, negative = inhibition) at 10uM": 18.8}, {"compound": "CC(C)OCCCNC(=O)c1cn(C)c2ccc(S(=O)(=O)N(C)C3CCCCC3)cc2c1=O", "hERG current change (%, negative = inhibition) at 10uM": -22}, {"compound": "Cc1ccc(-c2cn(CCN)c(-c3ccc(Cl)nc3)n2)cc1", "hERG current change (%, negative = inhibition) at 10uM": -21.7}, {"compound": "COc1ccc(C(CNC(=O)COc2ccc(Br)cc2F)N2CCCC2)cc1", "note": "(stereo not drawn)", "hERG current change (%, negative = inhibition) at 10uM": -78.6}, {"compound": "Cc1cccc(C(=O)NCc2nnc3c4ccccc4c(-c4ccccc4)nn23)c1", "hERG current change (%, negative = inhibition) at 10uM": -4.14}, {"compound": "COc1cc(/C(C)=N/N2CCN(c3ccccc3OC)CC2)ccc1O", "hERG current change (%, negative = inhibition) at 10uM": -9.07}, {"compound": "COc1ccc(Nc2nnc(SCc3cc(=O)n4ccsc4n3)s2)cc1", "hERG current change (%, negative = inhibition) at 10uM": -68.9}, {"compound": "O=C(C1CCN(c2nnc(-n3cccc3)s2)CC1)N1CCCCC1", "hERG current change (%, negative = inhibition) at 10uM": -6.55}, {"compound": "O=C(Cn1ncc2c([nH]c3ccccc32)c1=O)NCCc1ccccc1", "hERG current change (%, negative = inhibition) at 10uM": 3.06}, {"compound": "COc1ccc(CN2CCN(c3ccc(F)cc3)CC2)c(OC)c1OC", "hERG current change (%, negative = inhibition) at 10uM": -70.2}, {"compound": "COc1cc(CCC(C)NCc2ccccc2)ccc1O", "note": "(stereo not drawn)", "hERG current change (%, negative = inhibition) at 10uM": -3.87}, {"compound": "Cc1cccc2cc3ccccc3nc12", "hERG current change (%, negative = inhibition) at 10uM": 4.66}, {"compound": "CCN(CC)CCSc1nnc2c3ccccc3n(Cc3ccccc3)c2n1", "hERG current change (%, negative = inhibition) at 10uM": -75.4}, {"compound": "Cc1cccc(C(CC(=O)N2CCCC2)c2ccccc2)c1O", "note": "(stereo not drawn)", "hERG current change (%, negative = inhibition) at 10uM": -19.4}, {"compound": "COc1ccccc1/C=N/NC(=O)CC(=O)NCCc1ccccc1", "hERG current change (%, negative = inhibition) at 10uM": 12.1}, {"compound": "CSc1ccc(CN(C)CC(=O)Nc2ccccc2Br)cc1", "hERG current change (%, negative = inhibition) at 10uM": 17.3}, {"compound": "CCc1ccc(S(=O)(=O)Nc2cc3c(cc2N2CCOCC2)n(C)c(=O)c(=O)n3C)cc1", "hERG current change (%, negative = inhibition) at 10uM": -32.1}, {"compound": "O=c1c2[nH]c3ccccc3c2ncn1CCN1CCNCC1", "hERG current change (%, negative = inhibition) at 10uM": 4.97}, {"compound": "O=[N+]([O-])c1cccc(Nc2c3ccccc3nc3ccccc23)c1", "hERG current change (%, negative = inhibition) at 10uM": -11.5}, {"compound": "COC(=O)c1ccc(OCCn2cnc3ccccc3c2=O)cc1", "hERG current change (%, negative = inhibition) at 10uM": -11.2}, {"compound": "COc1cccc(OCC(O)CN2CCN(C(c3ccccc3)c3ccccc3)CC2)c1.Cl", "note": "(stereo not drawn)", "hERG current change (%, negative = inhibition) at 10uM": -43.6}, {"compound": "COCCNC(=O)CN(c1ccc(OC)c(OC)c1)S(=O)(=O)c1ccc(C)cc1", "hERG current change (%, negative = inhibition) at 10uM": -8.68}, {"compound": "O=C1CC(N2CCN(Cc3ccc(Cl)cc3)CC2)C(=O)N1CCc1ccccc1", "note": "(stereo not drawn)", "hERG current change (%, negative = inhibition) at 10uM": -37.4}, {"compound": "Cn1c(=O)oc2cc(S(=O)(=O)NCCC(=O)NCCc3ccccc3)ccc21", "hERG current change (%, negative = inhibition) at 10uM": 1.29}, {"compound": "Cc1ccccc1OS(=O)(=O)c1cn(C)c(=O)n(C)c1=O", "hERG current change (%, negative = inhibition) at 10uM": 11.4}, {"compound": "Nn1c(SCC(=O)N2CCN(S(=O)(=O)c3ccccc3)CC2)nnc1-c1cccs1", "hERG current change (%, negative = inhibition) at 10uM": -10.1}, {"compound": "CCCSc1nnc2nc3c(nn12)c1ccccc1n3C", "hERG current change (%, negative = inhibition) at 10uM": -49.7}, {"compound": "CCOC(=O)N1CCN(Cc2nc3cc(NC(C)=O)ccc3n2CC)CC1", "hERG current change (%, negative = inhibition) at 10uM": 14.9}, {"compound": "Cc1ccc(/C=C2\\SC(=S)N(c3cccnc3)C2=O)o1", "hERG current change (%, negative = inhibition) at 10uM": 6.67}, {"compound": "CC1CCCC(N2CCN(C(=O)c3ccc(F)cc3)CC2)C1", "note": "(stereo not drawn)", "hERG current change (%, negative = inhibition) at 10uM": -44.1}, {"compound": "O=C(/C=C/c1cccc([N+](=O)[O-])c1)N1CCN(c2ccc(F)cc2)CC1", "hERG current change (%, negative = inhibition) at 10uM": -56.7}, {"compound": "O=C(CN1CCCCC1)NN(Cc1ccccc1)c1ccccc1.O=C(O)C(=O)O", "hERG current change (%, negative = inhibition) at 10uM": -73.3}, {"compound": "O=C1N(CCCCN2C(=O)C3(OCCO3)c3ccccc32)c2ccccc2C12OCCO2", "hERG current change (%, negative = inhibition) at 10uM": 6.9}, {"compound": "C=CCOC(=O)C1=C(C)NC(SCC(=O)Nc2ccccc2)=C(C#N)C1c1ccco1", "note": "(stereo not drawn)", "hERG current change (%, negative = inhibition) at 10uM": -15.1}, {"compound": "CCOc1ccc(CN(C)C(=O)CCl)cc1", "hERG current change (%, negative = inhibition) at 10uM": -1.2}, {"compound": "Clc1ccccc1CN1CCN(c2ccccc2Cl)CC1", "hERG current change (%, negative = inhibition) at 10uM": 16}, {"compound": "COc1ccc(C2C(C(=O)N3CCC(C(N)=O)CC3)CC(=O)N2c2ccc(OC)cc2)cc1", "note": "(stereo not drawn)", "hERG current change (%, negative = inhibition) at 10uM": -1.19}, {"compound": "Cc1ccc2sc(N(CCN(C)C)C(=O)/C=C/c3cccs3)nc2c1C.Cl", "hERG current change (%, negative = inhibition) at 10uM": 11.8}, {"compound": "CC(=O)Nc1ccc(S(=O)(=O)NCC2CCC(C(=O)NCCCN(C)Cc3ccccc3)CC2)cc1", "note": "(stereo not drawn)", "hERG current change (%, negative = inhibition) at 10uM": 6.98}, {"compound": "CCC(=O)c1ccc(OCC(O)CNC(C)c2ccccc2)cc1", "note": "(stereo not drawn)", "hERG current change (%, negative = inhibition) at 10uM": -14.7}, {"compound": "CCn1cc(CN2CCC(n3nccc3NC(=O)CCCc3ccccc3)CC2)c(C)n1", "hERG current change (%, negative = inhibition) at 10uM": -28.4}, {"compound": "COCCN1C(=O)c2ccccc2C(C(=O)Nc2ccc3c(c2)OCCO3)C1c1ccc(F)cc1", "note": "(stereo not drawn)", "hERG current change (%, negative = inhibition) at 10uM": 17.1}, {"compound": "COc1ccc2[nH]c3c(=O)n(CCN4CCOCC4)cnc3c2c1", "hERG current change (%, negative = inhibition) at 10uM": -2.38}, {"compound": "O=C1CCN(Cc2ccc(O)cc2)CCN1[C@H](CO)Cc1ccccc1", "hERG current change (%, negative = inhibition) at 10uM": 2.51}, {"compound": "CC(C)(C)C1CCC(=NNC(=O)C2COc3ccccc3O2)CC1", "note": "(stereo not drawn)", "hERG current change (%, negative = inhibition) at 10uM": 0.995}, {"compound": "COc1ccc(/C=N/NC(=O)c2cccnc2)cc1CN1CCc2cc(OC)c(OC)cc2C1C", "note": "(stereo not drawn)", "hERG current change (%, negative = inhibition) at 10uM": -40.9}, {"compound": "CCOC(=O)c1c(NCc2ccc3c(c2)OCO3)c2ccccc2[nH]c1=O", "hERG current change (%, negative = inhibition) at 10uM": -10.8}, {"compound": "Cc1ccc(-c2nc(C3CCCN(S(=O)(=O)c4ccc(C)cc4)C3)no2)cc1", "note": "(stereo not drawn)", "hERG current change (%, negative = inhibition) at 10uM": 12.2}, {"compound": "C[C@H]1CN=C(Nc2ccccc2)N1CCCC1CCCCC1", "hERG current change (%, negative = inhibition) at 10uM": -62.2}, {"compound": "CC(Nc1nc(N2CCN(S(C)(=O)=O)CC2)nc2ccccc12)c1ccccc1", "note": "(stereo not drawn)", "hERG current change (%, negative = inhibition) at 10uM": -60.9}, {"compound": "CCCCCCn1c(CN2CCN(Cc3ccccc3)CC2)nc2c1c(=O)n(C)c(=O)n2C", "hERG current change (%, negative = inhibition) at 10uM": -71.8}, {"compound": "Cc1[nH]n(-c2ccccc2)c(=O)c1N=Nc1ccccc1C(=O)O", "hERG current change (%, negative = inhibition) at 10uM": 1.85}, {"compound": "Cc1cc([N+](=O)[O-])nn1CC(=O)Nc1cnc2ccccc2c1", "hERG current change (%, negative = inhibition) at 10uM": -81.1}, {"compound": "O=C1c2ccccc2C(=O)N1COc1ccc(S(=O)(=O)N2CCOCC2)cc1[N+](=O)[O-]", "hERG current change (%, negative = inhibition) at 10uM": -22.8}, {"compound": "CCCn1cc(CN2CCC(Cc3ccccc3)(C(=O)OCC)CC2)c(C)n1", "hERG current change (%, negative = inhibition) at 10uM": -60.4}, {"compound": "COc1cc(NC(=O)CSc2nnc3ccc(-c4cccnc4)nn23)cc(OC)c1", "hERG current change (%, negative = inhibition) at 10uM": -9.05}, {"compound": "COc1ccccc1NC(=O)Nc1cccc(C(=O)O)c1", "hERG current change (%, negative = inhibition) at 10uM": 17.5}]}]}
